Reference: the supplement of paper PMC10849652
Targets with a hit are over-represented here; the source holds about 7,900 in all. About 0.6% of all pairs of compound and target were hits.

Legend:
Experiment in all cases: log2 fold change, soluble protein after heating vs DMSO (PISA); higher = thermal stabilisation; K562 cells, 10 uM, 30 min; active = over 0.2 and 3.5 SD of the protein, either way, in both replicates (recomputed)
[1] = compound: NC(=O)Nc1cc(-c2cccc(F)c2)sc1C(=O)N[C@H]1CCCNC1
Procedure, shortened: (§1)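 Soluble protein was quantified by TMTpro 16plex LC-MS/MS after channel sums were equalised. It was obtained as the supernatant after 21,000xg for 90 min from pooled aliquots of K562 cells (2×10^6 cells/mL, 10 μM compound, 30 min) heated for 3 min across 48°C-58°C and extracted in PBS with 0.5% NP-40 at 4°C. Thermal stability values are relative to control samples and come from duplicates. They are given as log2 fold changes.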

[2] = compound: NC(=O)c1cnc(N[C@@H]2CCCC[C@@H]2N)nc1Nc1cccc(-n2nccn2)c1
Procedure, shortened: as §1

[3] = compound: NC1(c2ccc(-c3nc4ccn5c(=O)[nH]nc5c4cc3-c3ccccc3)cc2)CCC1
Procedure, shortened: as §1

[4] = compound: NCC(=O)Nc1ccc(-n2nc(C(F)(F)F)cc2-c2ccc3c(ccc4ccccc43)c2)cc1
Procedure, shortened: as §1

entinostat = compound: Nc1ccccc1NC(=O)c1ccc(CNC(=O)OCc2cccnc2)cc1 [entinostat]
Procedure, shortened: as §1

vorinostat = compound: O=C(CCCCCCC(=O)Nc1ccccc1)NO [vorinostat]
Procedure, shortened: as §1

citarinostat = compound: O=C(CCCCCCNC(=O)c1cnc(N(c2ccccc2)c2ccccc2Cl)nc1)NO [citarinostat]
Procedure, shortened: as §1

silmitasertib = compound: O=C(O)c1ccc2c(c1)nc(Nc1cccc(Cl)c1)c1ccncc12 [silmitasertib]
Procedure, shortened: as §1

[5] = compound: O=C1NC(=O)C(c2cnc3ccccn23)=C1c1cn2c3c(cc(F)cc13)CN(C(=O)N1CCCCC1)CC2
Procedure, shortened: as §1

[6] = compound: c1cc(OCCN2CCCCC2)cc(-c2n[nH]c3ccc(-c4nnc[nH]4)cc23)c1
Procedure, shortened: as §1

Measured: log2 fold change

BTAF1 (UniProt O14981)
inactive: [1] -0.024 | [2] -0.012 | [3] -0.152 | [4] -0.104 | entinostat 0.012 | vorinostat 0.037 | citarinostat 0.038 | silmitasertib 0.036 | [5] -0.062 | [6] 0.079

ARMC10 (UniProt Q8N2F6)
inactive: [1] -0.039 | [2] 0.003 | [3] 0.005 | [4] 0.028 | entinostat 0.005 | vorinostat 0.056 | citarinostat 0.096 | silmitasertib 0.054 | [5] -0.039 | [6] -0.062

ADRM1 (UniProt Q16186)
inactive: [1] -0.009 | [2] -0.045 | [3] -0.058 | [4] 0.006 | entinostat -0.012 | vorinostat 0.038 | citarinostat 0.067 | silmitasertib 0 | [5] 0.064 | [6] -0.052

ACIN1 (UniProt Q9UKV3)
inactive: [1] -0.013 | [2] -0.038 | [3] 0.003 | [4] -0.062 | entinostat -0.024 | vorinostat 0.035 | citarinostat 0.035 | silmitasertib -0.124 | [5] 0.013 | [6] -0.084

ARF4 (UniProt P18085)
UniProt P18085, sequence (P18085 whole entry, looked up): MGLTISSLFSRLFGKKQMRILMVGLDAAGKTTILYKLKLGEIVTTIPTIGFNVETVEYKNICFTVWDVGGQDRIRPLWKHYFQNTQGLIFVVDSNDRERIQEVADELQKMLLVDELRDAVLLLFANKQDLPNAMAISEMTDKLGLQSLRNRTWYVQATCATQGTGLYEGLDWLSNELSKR
inactive: [1] -0.011 | [2] 0.025 | [3] -0.082 | [4] -0.06 | entinostat -0.002 | vorinostat -0.024 | citarinostat 0.041 | silmitasertib -0.017 | [5] -0.069 | [6] -0.004

AMFR (UniProt Q9UKV5)
inactive: [1] -0.024 | [2] -0.128 | [3] -0.115 | [4] -0.075 | entinostat 0.051 | vorinostat 0.055 | citarinostat 0.012 | silmitasertib 0.07 | [5] -0.032 | [6] 0.021

ATP1A4 (UniProt Q13733)
inactive: [1] 0.023 | [2] 0.069 | [3] 0.059 | [4] -0.03 | entinostat -0.001 | vorinostat -0.002 | citarinostat 0.121 | silmitasertib 0.007 | [5] 0.176 | [6] -0.088

ATOX1 (UniProt O00244)
UniProt O00244, sequence (O00244 whole entry, looked up): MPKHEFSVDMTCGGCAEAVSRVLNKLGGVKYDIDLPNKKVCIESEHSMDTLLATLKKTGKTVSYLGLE
inactive: [1] 0.175 | [2] 0.273 | [3] -0.032 | [4] 0.03 | entinostat 0.081 | vorinostat -0.018 | citarinostat 0.091 | silmitasertib -0.105 | [5] -0.081 | [6] -0.004

ANKZF1 (UniProt Q9H8Y5)
inactive: [1] -0.008 | [2] 0.026 | [3] 0.072 | [4] -0.001 | entinostat 0.03 | vorinostat 0.054 | citarinostat -0.006 | silmitasertib -0.051 | [5] 0.215 | [6] -0.065

ATAD3A isoform 2 (UniProt Q9NVI7)
inactive: [1] 0.011 | [2] -0.088 | [3] -0.128 | [4] -0.088 | entinostat 0.053 | vorinostat 0.123 | citarinostat 0.076 | silmitasertib 0.051 | [5] 0.12 | [6] -0.127

ARHGAP1 (UniProt Q07960)
inactive: [1] -0.068 | [2] -0.048 | [3] -0.003 | [4] -0.051 | entinostat 0.016 | vorinostat 0.012 | citarinostat 0.009 | silmitasertib 0.014 | [5] -0.024 | [6] -0.093

AIFM2 (UniProt Q9BRQ8)
inactive: [1] 0.016 | [2] -0.019 | [3] 0.034 | [4] -0.02 | entinostat -0.01 | vorinostat -0.053 | citarinostat 0.046 | silmitasertib 0.03 | [5] 0.047 | [6] -0.034

ATP5ME (UniProt P56385)
UniProt P56385, sequence (P56385 whole entry, looked up): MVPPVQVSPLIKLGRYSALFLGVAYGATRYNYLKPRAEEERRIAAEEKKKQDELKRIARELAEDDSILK
inactive: [1] 0.003 | [2] -0.007 | [3] 0.057 | [4] -0.04 | entinostat 0.026 | vorinostat -0.027 | citarinostat -0.007 | silmitasertib -0.008 | [5] -0.037 | [6] -0.039

ASH2L (UniProt Q9UBL3)
inactive: [1] -0.025 | [2] -0.075 | [3] 0.002 | [4] -0.074 | entinostat 0.025 | vorinostat 0.013 | citarinostat 0.044 | silmitasertib 0.08 | [5] -0.064 | [6] -0.05

ATP11A (UniProt P98196)
UniProt P98196, sequence (P98196 whole entry, looked up): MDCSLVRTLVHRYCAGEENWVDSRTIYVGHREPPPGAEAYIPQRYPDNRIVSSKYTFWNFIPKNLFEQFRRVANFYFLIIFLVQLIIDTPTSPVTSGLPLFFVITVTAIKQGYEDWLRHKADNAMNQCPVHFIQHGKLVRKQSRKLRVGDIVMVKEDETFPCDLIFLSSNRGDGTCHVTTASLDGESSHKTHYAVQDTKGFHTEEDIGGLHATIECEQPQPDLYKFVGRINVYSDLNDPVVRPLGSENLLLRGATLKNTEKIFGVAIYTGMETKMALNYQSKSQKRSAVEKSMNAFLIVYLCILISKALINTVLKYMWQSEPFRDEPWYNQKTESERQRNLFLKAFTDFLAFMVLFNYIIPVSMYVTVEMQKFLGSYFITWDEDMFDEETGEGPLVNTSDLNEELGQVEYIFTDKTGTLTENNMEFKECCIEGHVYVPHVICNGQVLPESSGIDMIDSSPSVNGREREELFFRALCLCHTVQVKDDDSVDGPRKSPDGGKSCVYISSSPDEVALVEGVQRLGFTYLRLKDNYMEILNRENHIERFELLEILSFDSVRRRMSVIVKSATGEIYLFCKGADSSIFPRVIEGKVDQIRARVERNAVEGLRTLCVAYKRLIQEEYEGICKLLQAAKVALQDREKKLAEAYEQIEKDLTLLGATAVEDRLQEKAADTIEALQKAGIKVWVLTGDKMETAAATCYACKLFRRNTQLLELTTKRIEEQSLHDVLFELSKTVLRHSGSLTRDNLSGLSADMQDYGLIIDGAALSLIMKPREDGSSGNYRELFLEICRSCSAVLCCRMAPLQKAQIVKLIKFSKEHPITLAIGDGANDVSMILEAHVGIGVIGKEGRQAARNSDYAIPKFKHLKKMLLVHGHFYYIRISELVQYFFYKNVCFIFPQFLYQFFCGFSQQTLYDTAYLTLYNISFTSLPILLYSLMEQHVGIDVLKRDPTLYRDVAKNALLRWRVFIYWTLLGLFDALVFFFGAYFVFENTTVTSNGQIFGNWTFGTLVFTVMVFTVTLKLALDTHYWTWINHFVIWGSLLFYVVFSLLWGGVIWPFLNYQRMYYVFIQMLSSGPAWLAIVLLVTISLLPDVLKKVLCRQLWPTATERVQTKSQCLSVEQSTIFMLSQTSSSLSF
inactive: [1] -0.034 | [2] 0.065 | [3] -0.001 | [4] -0.054 | entinostat -0.025 | vorinostat -0.08 | citarinostat -0.154 | silmitasertib 0.065 | [5] -0.024
active: [6] -0.32

ADH5 (UniProt P11766)
UniProt P11766, sequence (P11766 whole entry, looked up): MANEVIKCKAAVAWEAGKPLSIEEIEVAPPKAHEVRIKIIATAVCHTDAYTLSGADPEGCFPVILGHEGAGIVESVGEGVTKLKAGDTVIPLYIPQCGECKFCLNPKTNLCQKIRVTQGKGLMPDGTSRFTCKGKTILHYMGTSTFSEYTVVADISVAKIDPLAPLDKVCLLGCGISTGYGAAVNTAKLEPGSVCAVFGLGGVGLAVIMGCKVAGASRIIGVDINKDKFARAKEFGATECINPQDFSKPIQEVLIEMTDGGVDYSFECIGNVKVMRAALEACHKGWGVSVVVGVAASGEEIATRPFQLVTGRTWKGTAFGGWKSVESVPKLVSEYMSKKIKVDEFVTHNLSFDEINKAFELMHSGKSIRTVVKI
inactive: [1] 0.024 | [2] 0.002 | [3] -0.006 | [4] 0.021 | entinostat -0.031 | vorinostat -0.013 | citarinostat 0.015 | silmitasertib -0.026 | [5] -0.03 | [6] -0.016

ADPRHL2 (UniProt Q9NX46)
inactive: [1] -0.022 | [2] -0.02 | [3] -0.056 | [4] -0.045 | entinostat 0.027 | vorinostat -0.039 | citarinostat 0.076 | silmitasertib -0.045 | [5] -0.028 | [6] 0.055

ATP1B3 (UniProt P54709)
inactive: [1] -0.065 | [2] -0.011 | [3] 0.066 | [4] 0.004 | entinostat -0.041 | vorinostat -0.007 | citarinostat 0.037 | silmitasertib 0.002 | [5] -0.057 | [6] -0.088

ABCB6 (UniProt Q9NP58)
active: [3] -0.456
inactive: [1] 0.005 | [2] -0.111 | [4] -0.015 | entinostat -0.011 | vorinostat 0.044 | citarinostat 0.063 | silmitasertib 0.018 | [5] -0.047 | [6] -0.021

AARS2 (UniProt Q5JTZ9)
UniProt Q5JTZ9, sequence (Q5JTZ9 whole entry, looked up): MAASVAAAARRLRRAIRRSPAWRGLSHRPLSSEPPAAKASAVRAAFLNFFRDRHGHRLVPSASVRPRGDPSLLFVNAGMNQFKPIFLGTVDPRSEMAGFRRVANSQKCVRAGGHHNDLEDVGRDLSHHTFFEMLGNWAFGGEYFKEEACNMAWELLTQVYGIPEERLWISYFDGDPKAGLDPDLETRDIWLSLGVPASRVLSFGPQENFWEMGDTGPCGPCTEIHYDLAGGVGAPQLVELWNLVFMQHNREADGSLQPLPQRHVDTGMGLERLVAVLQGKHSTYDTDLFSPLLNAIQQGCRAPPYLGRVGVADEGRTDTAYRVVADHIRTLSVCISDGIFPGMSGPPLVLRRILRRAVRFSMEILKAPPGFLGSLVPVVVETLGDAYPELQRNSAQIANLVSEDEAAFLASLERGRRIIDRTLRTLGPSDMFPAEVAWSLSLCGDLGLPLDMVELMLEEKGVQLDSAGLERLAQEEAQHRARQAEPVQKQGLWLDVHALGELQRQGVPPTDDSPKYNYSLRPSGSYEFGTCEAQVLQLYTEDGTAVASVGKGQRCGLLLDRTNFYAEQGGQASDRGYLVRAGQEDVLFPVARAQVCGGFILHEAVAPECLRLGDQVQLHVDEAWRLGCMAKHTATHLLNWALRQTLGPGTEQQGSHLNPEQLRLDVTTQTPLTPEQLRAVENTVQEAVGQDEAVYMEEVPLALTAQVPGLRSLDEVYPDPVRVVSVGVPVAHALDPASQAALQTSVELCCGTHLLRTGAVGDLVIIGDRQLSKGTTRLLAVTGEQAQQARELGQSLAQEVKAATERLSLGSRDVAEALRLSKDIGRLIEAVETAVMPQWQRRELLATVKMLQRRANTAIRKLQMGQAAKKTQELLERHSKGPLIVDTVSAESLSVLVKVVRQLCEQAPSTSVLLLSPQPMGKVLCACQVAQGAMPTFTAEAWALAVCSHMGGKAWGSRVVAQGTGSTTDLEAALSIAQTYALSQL
inactive: [1] -0.029 | [2] -0.018 | [3] -0.212 | [4] -0.086 | entinostat 0.045 | vorinostat 0.015 | citarinostat 0.037 | silmitasertib -0.051 | [5] -0.026 | [6] 0.06

BRD4 (UniProt O60885)
active: vorinostat -0.463
inactive: [1] -0.031 | [2] -0.096 | [3] -0.112 | [4] -0.119 | entinostat -0.097 | citarinostat -0.123 | silmitasertib 0.024 | [5] -0.129 | [6] 0.028

AGPAT1 (UniProt Q99943)
inactive: [1] 0.013 | [2] -0.022 | [3] 0.018 | [4] -0.012 | entinostat -0.033 | vorinostat -0.03 | citarinostat 0.088 | silmitasertib -0.007 | [5] -0.067 | [6] -0.002

BUB1B isoform 3 (UniProt O60566)
UniProt O60566, sequence (O60566 whole entry, looked up): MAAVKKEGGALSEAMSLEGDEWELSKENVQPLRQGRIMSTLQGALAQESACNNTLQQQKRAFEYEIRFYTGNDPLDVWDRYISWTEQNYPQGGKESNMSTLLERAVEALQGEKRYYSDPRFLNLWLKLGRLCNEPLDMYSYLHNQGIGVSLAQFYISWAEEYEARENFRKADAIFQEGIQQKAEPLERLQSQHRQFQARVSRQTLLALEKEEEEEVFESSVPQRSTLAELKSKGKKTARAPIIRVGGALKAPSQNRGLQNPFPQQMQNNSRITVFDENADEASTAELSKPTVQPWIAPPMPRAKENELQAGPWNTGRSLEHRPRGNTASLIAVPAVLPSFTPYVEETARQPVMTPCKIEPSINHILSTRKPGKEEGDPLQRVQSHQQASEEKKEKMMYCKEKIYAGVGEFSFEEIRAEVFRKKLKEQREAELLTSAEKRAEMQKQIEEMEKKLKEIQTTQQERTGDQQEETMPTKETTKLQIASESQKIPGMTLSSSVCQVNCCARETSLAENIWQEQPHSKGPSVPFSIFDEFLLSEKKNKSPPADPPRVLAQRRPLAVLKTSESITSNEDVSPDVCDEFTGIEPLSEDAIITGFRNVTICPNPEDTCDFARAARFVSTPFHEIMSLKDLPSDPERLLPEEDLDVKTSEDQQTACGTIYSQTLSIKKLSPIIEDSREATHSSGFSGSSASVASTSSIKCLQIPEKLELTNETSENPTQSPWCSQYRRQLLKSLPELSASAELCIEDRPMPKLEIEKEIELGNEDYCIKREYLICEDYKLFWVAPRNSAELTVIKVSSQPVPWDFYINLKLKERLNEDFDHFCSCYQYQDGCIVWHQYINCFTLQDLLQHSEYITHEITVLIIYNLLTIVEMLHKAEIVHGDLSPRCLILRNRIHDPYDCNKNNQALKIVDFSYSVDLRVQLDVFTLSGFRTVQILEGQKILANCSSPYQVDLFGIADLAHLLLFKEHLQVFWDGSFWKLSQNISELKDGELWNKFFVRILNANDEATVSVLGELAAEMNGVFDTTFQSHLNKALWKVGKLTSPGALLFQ
inactive: [1] 0 | [2] -0.135 | [3] -0.113 | [4] -0.039 | entinostat 0.068 | vorinostat 0.124 | citarinostat 0.02 | silmitasertib 0.111 | [5] 0.026 | [6] 0

ATP6AP1 (UniProt Q15904)
inactive: [1] -0.033 | [2] -0.208 | [3] -0.149 | [4] -0.04 | entinostat 0.025 | vorinostat 0.063 | citarinostat 0.035 | silmitasertib 0.043 | [5] -0.005 | [6] -0.087

ATAD1 (UniProt Q8NBU5)
UniProt Q8NBU5, sequence (Q8NBU5 whole entry, looked up): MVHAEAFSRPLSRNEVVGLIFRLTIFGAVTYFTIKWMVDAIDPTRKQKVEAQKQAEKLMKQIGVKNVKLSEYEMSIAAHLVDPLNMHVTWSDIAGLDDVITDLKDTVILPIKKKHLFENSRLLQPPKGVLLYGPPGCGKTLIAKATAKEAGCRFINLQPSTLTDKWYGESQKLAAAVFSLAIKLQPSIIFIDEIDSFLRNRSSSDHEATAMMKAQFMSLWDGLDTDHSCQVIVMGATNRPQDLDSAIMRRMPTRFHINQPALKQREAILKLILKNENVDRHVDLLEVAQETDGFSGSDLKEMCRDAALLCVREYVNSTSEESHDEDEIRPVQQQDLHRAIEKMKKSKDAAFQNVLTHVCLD
inactive: [1] -0.036 | [2] -0.056 | [3] -0.015 | [4] -0.009 | entinostat 0.038 | vorinostat 0.012 | citarinostat 0.032 | silmitasertib 0.012 | [5] 0.197 | [6] -0.053

AKAP8L (UniProt Q9ULX6)
inactive: [1] -0.006 | [2] 0.153 | [3] -0.063 | [4] -0.098 | entinostat 0.01 | vorinostat 0.088 | citarinostat 0.124 | silmitasertib -0.012 | [5] -0.236 | [6] -0.067

ABHD17A isoform 2 (UniProt Q96GS6)
inactive: [1] 0.036 | [2] -0.119 | [3] -0.049 | [4] -0.078 | entinostat -0.104 | vorinostat -0.04 | citarinostat 0.036 | silmitasertib -0.02 | [5] 0.01 | [6] 0.051

ATG4B isoform 2 (UniProt Q9Y4P1)
inactive: [1] 0.08 | [2] -0.104 | [3] -0.401 | [4] -0.151 | entinostat 0.154 | vorinostat 0.268 | citarinostat 0.005 | silmitasertib 0.003 | [5] -0.093 | [6] -0.023

APLP2 (UniProt Q06481)
UniProt Q06481, sequence (Q06481 whole entry, looked up): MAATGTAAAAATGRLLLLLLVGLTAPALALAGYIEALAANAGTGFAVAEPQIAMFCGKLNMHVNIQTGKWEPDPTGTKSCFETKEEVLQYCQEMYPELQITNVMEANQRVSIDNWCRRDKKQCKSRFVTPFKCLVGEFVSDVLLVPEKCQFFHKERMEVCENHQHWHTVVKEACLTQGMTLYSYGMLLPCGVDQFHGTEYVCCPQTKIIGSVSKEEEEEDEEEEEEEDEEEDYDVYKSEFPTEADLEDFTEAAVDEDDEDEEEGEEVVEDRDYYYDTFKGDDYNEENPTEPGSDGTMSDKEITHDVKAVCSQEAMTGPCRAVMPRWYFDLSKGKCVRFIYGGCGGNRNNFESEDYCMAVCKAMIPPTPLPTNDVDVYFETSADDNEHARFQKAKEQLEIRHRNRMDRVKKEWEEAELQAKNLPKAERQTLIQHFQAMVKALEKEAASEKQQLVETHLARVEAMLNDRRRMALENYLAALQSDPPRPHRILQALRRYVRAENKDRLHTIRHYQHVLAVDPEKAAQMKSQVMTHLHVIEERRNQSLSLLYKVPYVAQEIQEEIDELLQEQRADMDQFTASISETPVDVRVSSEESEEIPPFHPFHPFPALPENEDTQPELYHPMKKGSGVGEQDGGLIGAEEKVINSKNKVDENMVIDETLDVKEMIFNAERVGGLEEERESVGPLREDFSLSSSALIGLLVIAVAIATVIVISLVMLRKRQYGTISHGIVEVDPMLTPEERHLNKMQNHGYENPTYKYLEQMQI
inactive: [1] -0.13 | [2] -0.021 | [3] 0.036 | [4] 0.054 | entinostat -0.063 | vorinostat -0.035 | citarinostat 0.02 | silmitasertib 0 | [5] 0.074 | [6] 0.046
